ClpP mod: qHTS Assay for Activators of ClpP; ATP-dependent Clp protease proteolytic subunit (Bacillus subtilis (strain 168)), P80244; purified B. subtilis ClpP, FRET peptide cleavage, 20 min; Potency, µM (titrated, usually from 57.5 µM), for the others: at the top dose activity change, negative = active; hit rate 1.9% among 340,000; active = well fitted falling curve with a large enough effect; inconclusive = small, poorly fitted or top-dose-only effect; inactive = no such curve, though single readings can be large or run the other way; note: the source files actives as falling curves though it sought activators and does not explain the sign; nearly all actives have a fitted effect of over 65% in size
Target sequence (P80244 whole entry, looked up): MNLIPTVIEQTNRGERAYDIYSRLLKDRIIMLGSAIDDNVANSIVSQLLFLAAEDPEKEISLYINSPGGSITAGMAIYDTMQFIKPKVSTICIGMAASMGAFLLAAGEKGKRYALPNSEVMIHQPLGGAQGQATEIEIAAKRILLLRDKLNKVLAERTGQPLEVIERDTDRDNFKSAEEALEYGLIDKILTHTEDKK
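Buffer: 100 mM Tris/HCl pH8, 100 mM KCl, 0.05% low protease BSA, 2.5% glycerol, 0.01% Tween-20. ClpP 10 microg/mL final; 20 min RT; delta FRET normalized to ADEP and DMSO controls.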
TSG101-PTAP inh: blocks PTAP/TSG101 interaction to inhibit HIV-1 budding; Q99816; Fluorescence polarization, FITC-PTAP peptide / Tsg101 binding; Potency, µM (titrated, usually from 115 µM), without a hit: top-dose activity change, negative = inhibition, hits mostly inhibitors; 340,000 tested, under 10 active; AID 493005; active = well fitted inhibition curve with a large enough effect in the main read-out, with a control signal flat, not every such curve was filed as active; inconclusive = small, poorly fitted or top-dose-only effect, or effect the other way, or a change in a side signal; inactive = no such curve, though single readings can be large or run the other way; note: % of control where 0% means no effect
Target sequence (Q99816 whole entry, looked up): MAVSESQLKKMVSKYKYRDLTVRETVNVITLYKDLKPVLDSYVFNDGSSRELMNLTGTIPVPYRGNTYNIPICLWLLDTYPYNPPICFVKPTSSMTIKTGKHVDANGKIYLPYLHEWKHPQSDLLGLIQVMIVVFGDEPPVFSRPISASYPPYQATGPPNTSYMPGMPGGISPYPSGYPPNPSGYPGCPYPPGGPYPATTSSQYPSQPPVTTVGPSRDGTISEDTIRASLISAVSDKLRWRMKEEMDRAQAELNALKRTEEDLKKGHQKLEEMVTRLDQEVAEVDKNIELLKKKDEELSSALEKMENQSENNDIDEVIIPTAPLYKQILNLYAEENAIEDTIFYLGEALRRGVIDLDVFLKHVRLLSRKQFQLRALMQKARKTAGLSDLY
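Fluorescence anisotropy tracks displacement of a FITC-tagged PTAP peptide (50 nM) from the Tsg101 binding domain (10 uM), following a 20 min room-temperature incubation at pH 7.5.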
ALOX12 inh: blocks human arachidonate 12S-lipoxygenase. P18054. hit rate 1.1% among 580,000. purified 12hLO, xylenol orange hydroperoxide absorbance. Potency, µM (doses to about 108 µM), for inactives: at the highest dose activity change, negative = inhibition, usual class: inhibitors. AID 1671190; active = well fitted curve in the direction sought with a large enough effect; inconclusive = small, poorly fitted or top-dose-only effect, or another doubt; inactive = no such curve, though single readings can be large; an effect the other way counts as inactive or inconclusive; note: % is set by controls: 0 for no effect and ±100 for the full control effect
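Purified human 12hLO at 150 nM in 25 mM Hepes, 0.01% Triton X-100, pH 7.0, preincubated 15 min at room temperature with compound. Reaction started with 40 uM arachidonic acid, 30 min at room temperature. Hydroperoxide measured by Fe-xylenol orange, 573/405 nm absorbance ratio.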
Rango complex inh: inhibitors of Rango-importin beta complex formation; Potency, µM (highest dose often 92.2 µM), for the others: at the highest dose inhibition of complex formation; hit rate 0.031% among 340,000; Rango CFP/YFP FRET sensor + importin beta, 45 min; Q14974;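 note: 0% = DMSO wells and 100% = buffer wells lacking importin beta; nearly all actives have a fitted effect of over 15% in size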
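FRET biosensor (snurportin 1 IBB flanked by EYFP and cerulean), 50 nM, with compound 5 min, then 0.125 microM importin beta in PBS, 1 mM DTT, 0.02% Tween-20, 0.1% BSA. CFP/YFP ratio read after 45 min at room temperature; pre-read flags interference.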
Rango dissoc inh: inhibition of RanGTP-driven Rango-importin beta dissociation. O95149+P62826. Biochemical FRET Rango-importin beta, RanGTP-induced dissociation. Potency, µM (series often up to 46.1 µM), inactives show top-dose activity change, negative = inhibition. hit rate 0.071% among 340,000; note: % of control where 0% means no effect; nearly all actives have a fitted effect of over 45% in size
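Quantitative HTS using a FRET biosensor: 0.1 uM Rango, 0.25 uM importin beta, 0.6 uM Ran, 2 mM GTP, 0.2 uM RCC1 final, PBS with DTT, Tween-20 and BSA. Post-read taken 45 min after Ran addition.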
TDP1 block: blocks human tyrosyl-DNA phosphodiesterase 1 | Q9NUW8 | recombinant TDP1, AlphaScreen DNA substrate cleavage | Potency, µM (series often up to 130 µM), for inactives: at the top dose activity change, negative = inhibition, actives largely listed as inhibitors | hit rate 0.28% among 350,000; active = well fitted curve in the direction sought with a large enough effect; inconclusive = small, poorly fitted or top-dose-only effect, or another doubt; inactive = no such curve, though single readings can be large; an effect the other way counts as inactive or inconclusive; note: % is set by controls: 0 for no effect and ±100 for the full control effect; nearly all actives have a fitted effect of over 40% in size
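Recombinant E. coli-expressed Tdp1 (1 nM) preincubated with compound 15 min at RT, then 5'-biotin/3'-phosphotyrosine-FITC DNA substrate (15 nM) added for 5 min. AlphaScreen beads (10 ug/ml) added, 10 min RT; tyrosine-FITC cleavage read as signal loss.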
Starred values were filed as active, the others as inactive; i = inactive; ? = inconclusive; . = no result shown; ! = not confirmed by another sample; [ ] = another dose, or the depositor's remark. Hits are enriched below; roughly 2.4% of the tested compounds scored in any of these assays. Unless noted, calls come from the whole dose curve. Potency is the fitted concentration of half-maximal effect.

SMILES | ClpP mod | TSG101-PTAP inh | ALOX12 inh | Rango complex inh | Rango dissoc inh | TDP1 block
COC(=O)C1=CN(Cc2ccccc2)C=C(C(=O)OC)C1c1ccc(O)c(OC)c1 | -27% | -9% | 0% | ? | 2% | .
CCOC(=O)c1[nH]c2ccc(F)cc2c1NC(=O)C1CC1 | . | . | -2% | . | . | .
CCc1cc(C(c2ccc(OC)c(OC)c2)N2CCOCC2)c(NC(=O)c2ccccc2)s1 (configuration not stated) | -12% | -1% | -34% | 4% | 3% | 5%
CCOc1ccccc1C(=S)NC1CCCCC1 | -19% | 0% | ? | 0% | 16% | 3%
CCc1ccccc1NC(=O)CCc1c[nH]c2ccccc12 | . | . | 9% | . | . | .
O=C(Nc1ccc2nc(-c3ccccc3)[nH]c2c1)c1ccco1 | 28µM* | 1% | 0% | 2% | 0% | 5%
CCCN1CCN(CCCNC(=S)Nc2ccc3nc(N4CCN(CC)CC4)cc(C)c3c2)CC1 | 4% | -1% | -17% | 1% | 18% | 0%
COc1ccc2[nH]c(=O)c(CN(Cc3ccccc3)Cc3nnnn3CC3CCCO3)cc2c1 (configuration not stated) | 28µM* | -3% | 7% | 2% | -15% | 8%
CC(=O)Nc1ccc(S(=O)(=O)NNc2cccc(C)c2)cc1 | . | -2% | 2µM* | -3% | -7% | .
C=CCNC(=S)NCC=C | -1% | -2% | -9% | 1% | 1% | .
O=C(NCc1ccc(C(F)(F)F)cc1)c1ccc(-c2ccc(F)c(F)c2)c2ccoc12 | 28µM* | . | 7% | . | . | .
CN(CC1CCOC1)S(=O)(=O)c1ccc2c(c1)CCC2 (configuration not stated) | . | . | 43% | . | . | .
Cn1ccc(NC(=O)c2cc(-c3ccccc3F)cc3c2OCCN3Cc2cccnc2)n1 | . | . | 8% | . | . | .
C[C@H](CO)N1C[C@H](C)[C@@H](CN(C)C(=O)c2cnccn2)Oc2cc(C#CCC3CCCC3)ccc2S1(=O)=O | 1% | . | 35µM* | . | . | .
CN(Cc1ccc(F)cc1)Cc1ccsc1 | . | . | 35%[176 µM] | . | . | .
C=C(Cl)COc1ccc2c(CC)cc(=O)oc2c1 | 25µM* | -7% | 2% | 4% | 17% | -5%
CCOC(=O)c1c(NC(=O)C2CC(Cl)=CCC2C(=O)O)sc2c1CCCCC2 (configuration not stated) | -10% | -1% | . | 1% | -1% | 22µM*
NC(=S)N/N=C/c1ccc(-c2ccccc2)o1 | -12% | -4% | i | -3% | -16% | 7%
CC(C)CNC(=O)C1N(C(C)C)C(=O)C12CCCC2 (configuration not stated) | . | . | 46% | . | . | .
COc1cc(C(=O)OCC(=O)N(CC(C)C)C2CCS(=O)(=O)C2)cc(OC)c1C (configuration not stated) | -12% | -2% | ? | -1% | 8% | 32µM*
Cc1ccc(-c2cc(C(=O)NCc3ccco3)c3ccccc3n2)s1 | 32µM* | 0% | 25µM*! | ? | -29% | 2%
O=C(c1ccc2ccccc2c1)N1CCN(S(=O)(=O)/C=C/c2ccccc2)CC1 | . | -5% | -4% | -3% | 1% | 3%
COc1ccc(-c2nc(C)nc3c2CN([S+](=O)([O-])c2ccccc2)CC3)cc1 | . | . | 2%[6.33 µM] | . | . | .
O=c1[nH]c2cc3c(cc2cc1C(c1nnnn1C1CCCCC1)N1CCSCC1)OCCO3 (configuration not stated) | 35µM* | -1% | ? | ? | ? | 2%
Cn1c2ccc(F)cc2c2ncn(CCN3CCOCC3)c(=O)c21 | ? | -5% | 22% | 0% | 12% | 3%
COc1ccc(CCn2c(N)c(C(=O)NCc3ccco3)c3nc4ccccc4nc32)cc1 | 32µM* | -3% | ? | ? | ? | -5%
CC1=C(C)C(C)=C(C#N)C(=C(C#N)C#N)N1 | . | -10% | 1.1µM* | ? | ? | 4%
